The source of these data is PubChem BioAssay (NCATS).

Results filed as inconclusive are left out. A call without a number means that no potency is given here. Active and inactive are the calls of the source. Calls come from the whole dose curve; as a rule, active = well fitted inhibition curve with a large enough effect; inconclusive = small, poorly fitted or top-dose-only effect; inactive = flat fitted curve, though single readings scatter.

Sequence of Calcium and integrin-binding protein 1 (Homo sapiens) (Q99828 whole entry, looked up): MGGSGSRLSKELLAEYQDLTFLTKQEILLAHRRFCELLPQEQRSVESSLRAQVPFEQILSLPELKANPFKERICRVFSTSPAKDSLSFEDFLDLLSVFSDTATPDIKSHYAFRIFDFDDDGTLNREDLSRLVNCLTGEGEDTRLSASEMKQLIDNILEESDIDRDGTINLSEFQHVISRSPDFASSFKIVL

The test has as its target Calcium and integrin-binding protein 1 (Homo sapiens) (UniProt Q99828). Kind of test: Primary qHTS for Identification of Calcium Integrin Binding Protein 1 (CIB1) Competitor (AID 1508620). Note: top concentration of the series differs between compounds. The following applies: CIB1-GST / FITC-alphaIIb peptide fluorescence polarization; series mostly up to 114 µM. Put shortly:
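Fluorescence polarization competition: GST-tagged CIB1 (1 uM final) preincubated with compound 15 min at room temperature, then FITC-labelled alphaIIb peptide (100 nM final) added. After 15 min at room temperature, polarization read at Ex 480/Em 540.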
In general terms: qHTS replaces the single test concentration by a dilution series.
For `C=CCNc1oc(-c2cccs2)nc1C#N`, the Potency entry was “inactive”.
On to `COc1cccc(C2c3c(ncn(-c4cccc(Cl)c4)c3=N)Oc3ccc4ccccc4c32)c1` (stereo not drawn), for which the Potency result was “inactive”.
For `Cc1ccc(-c2nccc(=O)n2CC(=O)N(C)C(C)c2ccco2)cc1` (stereo not drawn), the Potency entry is “inactive”.
For the compound `O=C(CN1C(=O)N/C(=C\c2cccn2-c2cccc(C(=O)O)c2)C1=O)Nc1ccc(F)cc1`, the Potency result was “inactive”.
As for `Nc1ccccc1OCCn1c(CCNC(=O)C2CCCCC2)nc2ccccc21`, the Potency entry is “inactive”.
Consider `Cc1ccnc(NC(=S)Nc2cccc([S+](=O)([O-])Nc3ccccc3F)c2)c1`, for which the Potency result was “inactive”.
In the case of `COc1cccc(CC(=O)Nc2nc(-c3ccc4c(c3)CCN4C(=O)c3ccccc3C)c(C)s2)c1`, the Potency result was “inactive”.
As for `COc1ccc(-c2ccc(=O)n(CC(=O)NCCc3ccccc3)n2)cc1OC`, the Potency entry was “inactive”.
The same measure for `C[n+]1cc(C(O)(c2ccccc2)c2ccccc2)n2ccccc21`: “inactive”; for `O=C(Nc1ccc(-c2nc3ccccc3[nH]2)cc1)c1ccc2n[nH]nc2c1`: “inactive”; for `Cc1cccc(NC(=O)c2cnn3c(C)cc(C)nc23)c1`: “inactive”.
The same measure for `N#CN1CCC(NS(=O)(=O)c2ccc(F)cc2)CC1`: “inactive”.
The same measure for `COc1cc(O)c(C(CC(=O)N2CCC(c3ccccc3)CC2)c2ccc(C)cc2)c(OC)c1` (stereo not drawn): “inactive”; for `O=C(CCc1ccccc1)Nc1ncnc2c1C(c1ccccc1)c1c(ccc3ccccc13)O2` (stereo not drawn): “inactive”; for `COc1ccc(OC)c(C2=Nn3c(nnc3-c3ccc(OC)c(OC)c3)SC2)c1`: “inactive”.
As to `CC(O)c1cc2c(s1)c1cnn(Cc3ccccc3F)c(=O)c1n2C` (stereo not drawn), the Potency entry was “inactive”.
Take `N#Cc1ccc(-c2ccc(CNc3ccc(N4CCCCC4)cc3)o2)cc1`: the Potency entry is “inactive”.
For the compound `O=C(Nc1ccc(F)c(C(F)(F)F)c1)Nc1nnc(-c2cccnc2)s1`, the Potency entry is “inactive”.
For the compound `CCOC(=O)C1CCN(c2ccc(NCc3ccc(-c4ccc(C#N)cc4)o3)cc2)CC1`, the Potency result is “inactive”.
For the compound `CS(=O)(=O)c1ccc(C(=O)OCC(=O)N2CCN(Cc3ccccc3)CC2)cc1[N+](=O)[O-]`, the Potency entry is “inactive”.
The value for `CCOC(=O)c1c(CNCc2ccccc2F)c2sc(C)cc2n1C` was “inactive”; that for `O=C(C1CCN(c2nc(-c3ccc(Br)cc3)cs2)CC1)N1CCOCC1` was “inactive”; that for `O=C(/C=C/c1c(F)c(F)c(F)c(F)c1F)Nc1cccc([S+](=O)([O-])Nc2ccccc2F)c1` was “inactive”.
